High-throughput results: PubChem, several laboratories
The list is not random: actives were taken first. Their share in the collection is about 1%.
Sa RN4220 lethal: growth inhibition of S. aureus RN4220, primary screen, OD600; AID 1259311, 2017; 16 h; inhibition, % (test concentration not listed); 330,000 tested, 0.33% active; in the data active = inhibition above about 85%
ugtP null kill: growth inhibition of ugtP-null S. aureus, primary screen, RN4220 ugtP deletion, OD600. 16 h. growth inhibition, % (test concentration not listed). 330,000 tested, 0.54% active; in the data active = growth inhibition above about 68%
SSB-PriA inh: inhibitors of Klebsiella pneumoniae PriA binding to SSB C-terminal tail, primary screen, biochemical, AlphaScreen; AlphaScreen SSBct-PriA binding, biotinylated peptide; inhibition, % at 33 µM; 430,000 tested, 0.6% active; AID 1272365, 2023; in the data active = inhibition mostly above about 37%, no sharp cut-off; inactive = mostly below about 20%
Of the large screens only hits and unclear results are named; the others gave an inactive call.

CCCCCCSc1nsc(NC(=O)CC(C)C)n1	none
O=C(O)c1ccccc1Nc1ccc([N+](=O)[O-])cc1C(=O)O	none (no result: Sa RN4220 lethal, ugtP null kill)
Cc1ccc(OC/C(O)=C(\C#N)c2nc3ccccc3s2)cc1	ugtP null kill 84.0
Cc1ccc(C)c(NC(=S)NN=C2CCCCc3ccccc32)c1	none
CCOC(=O)Nc1nc(CC(=O)NCCc2c[nH]c3ccccc23)cs1	none (no result: Sa RN4220 lethal, ugtP null kill)
O=C(CSc1ccc(Cl)cc1)NN=Cc1ccc([N+](=O)[O-])o1	ugtP null kill 99.8
CCOc1ccc(C(=O)/C=C/c2ccc(OC)c(OC)c2)cc1	none
Cc1ccc(NC(=S)NC(CO)C(O)c2ccc([N+](=O)[O-])cc2)cc1 (stereo not drawn)	none
O=C(C(=O)N1CCN(Cc2ccc3c(c2)OCO3)CC1)c1cn(CC(=O)N2CCCC2)c2ccccc12	none (no result: Sa RN4220 lethal, ugtP null kill)
O=C(O)c1cccc(Nc2nc(-c3ccc([N+](=O)[O-])cc3)nc3ccccc23)c1	none
COc1nn(C)cc1C(=O)N1CC2CC1C(=O)O2 (stereo not drawn)	none (no result: Sa RN4220 lethal, ugtP null kill)
COC1(CNS(=O)(=O)Cc2cc(F)ccc2F)CCSC1 (stereo not drawn)	none (no result: Sa RN4220 lethal, ugtP null kill)
COc1ccc(NC(=O)NS(=O)(=O)c2ccc(C)cc2)c(OC)c1	SSB-PriA inh 53.5
O=[N+]([O-])c1ccc(C(O)C(CO)NC(=S)Nc2ccccc2)cc1 (stereo not drawn)	none
O=C(CSc1nccn1-c1ccccc1)N1CCc2ccccc21	none
O=C(O)c1ccc(Br)cn1	none
COc1cc2c(cc1OC)CN(C(=O)CSc1ncnc3scc(-c4ccc(Cl)cc4)c13)CC2	none (no result: Sa RN4220 lethal, ugtP null kill)
Nc1nc2ccc([N+](=O)[O-])c(N)c2s1	SSB-PriA inh 54.8
CCOc1ccccc1NC(=O)N1CCC(S(C)(=O)=O)CC1	none (no result: Sa RN4220 lethal, ugtP null kill)
O=C(Nc1ccc2c(c1)OCO2)N[C@H]1CC(=O)N(c2ccc(F)cc2)C1	none (no result: Sa RN4220 lethal, ugtP null kill)
O=[N+]([O-])c1ccc(-c2nc(Nc3cccc(O)c3)c3ccccc3n2)cc1	Sa RN4220 lethal 84.9, ugtP null kill 82.7
COc1ccccc1NC(N)=Nc1nc(C(F)(F)F)cc(=O)[nH]1	none (no result: Sa RN4220 lethal, ugtP null kill)
O=C(Nc1cc(C(F)(F)F)ccc1N1CCOCC1)c1n[nH]c(=O)c2ccccc12	Sa RN4220 lethal 99.7, ugtP null kill 98.0
Cn1c(-c2ccccc2)c(C(=O)CCl)c2ccccc21	none
Cc1ccccc1Nc1ccc([N+](=O)[O-])c2nonc12	none (no result: Sa RN4220 lethal, ugtP null kill)
O=C(Nn1c(SCc2ccc(F)cc2)nc2ccsc2c1=O)c1ccccc1	Sa RN4220 lethal 83
Cn1cccc1C=NNC(=O)C1COc2ccc(C(C)(C)C)cc2O1 (stereo not drawn)	SSB-PriA inh 38.9
Cc1cccc(/C=C/C(=O)c2cc(Br)ccc(=O)c2O)c1	Sa RN4220 lethal 98.9, ugtP null kill 99.0
CC(=NNc1ncc(Cl)cc1Cl)c1cccs1	none (no result: SSB-PriA inh)
O=C(Nc1nccs1)C1CC(=O)N(c2ccc(F)cc2)C1 (stereo not drawn)	none
COc1ccc(CCC(=O)Nc2ccc3c(c2)CN(C(=O)c2cccs2)CC3)cc1	none (no result: Sa RN4220 lethal, ugtP null kill)
O=C(Nc1nc2c(s1)CCCC2)[C@@H]1CCCCN1S(=O)(=O)c1ccc(Cl)s1	none (no result: Sa RN4220 lethal, ugtP null kill)
CC(=O)N1CCc2ccc(NC(=O)CCc3ccccc3F)cc2C1	none (no result: Sa RN4220 lethal, ugtP null kill)
O=c1[nH]c2ccc(S(=O)(=O)N3CCN(c4ccccc4F)CC3)cc2s1	ugtP null kill 101
COc1cc2cnc(-c3ccccc3)c(-c3ccc(C(F)(F)F)cc3)c2cc1OC	Sa RN4220 lethal 100.0, ugtP null kill 100.5
COCCCNC(=S)NN=Cc1ccc(O)cc1O	SSB-PriA inh 46.3
CCc1cccc2sc(N3CCN(C(=O)c4ccc(Cl)s4)CC3)nc12	none (no result: Sa RN4220 lethal, ugtP null kill)
O=[N+]([O-])c1cc(S(=O)(=O)C(F)(F)F)ccc1N1CCN(c2ccccc2)CC1	SSB-PriA inh 47.1
O=C(NCCc1csc2nc(-c3ccc(F)cc3)nn12)C(=O)Nc1ccc2c(c1)OCCO2	none (no result: Sa RN4220 lethal, ugtP null kill)
Cc1noc(NS(=O)(=O)c2ccc(NC(=O)CN3C(=O)c4ccccc4S3(=O)=O)cc2)c1C	none (no result: Sa RN4220 lethal, ugtP null kill)
N#Cc1nc(-c2ccco2)oc1N1CCN(C(c2ccccc2)c2ccccc2)CC1	none
O=C1C=C(NCc2ccccc2)c2ccccc2C1=O	Sa RN4220 lethal 92.0, ugtP null kill 91.5
COc1ccc(CCNS(=O)(=O)c2cccc(C(F)(F)F)c2)cc1OC	none (no result: Sa RN4220 lethal, ugtP null kill)
Cc1nn(-c2ccccc2)c(Cl)c1/C=C1\SC(=S)N(CCCCCC(=O)O)C1=O	none
Cc1cc(C)cc(OCC(O)CN2CCC(CN3C(=O)c4cccc5cccc(c45)C3=O)CC2)c1 (stereo not drawn)	none
CCOC(=O)c1sc(NC(=O)C2CCCN(S(C)(=O)=O)C2)nc1-c1ccccc1 (stereo not drawn)	none (no result: Sa RN4220 lethal, ugtP null kill)
O=C(NCCCn1ncccc1=O)c1cc2n(n1)CCCO2	none (no result: Sa RN4220 lethal, ugtP null kill)
COc1cccc(Nc2nc(-c3ccccc3O)nc3ccccc23)c1	none
Cc1ccc(CNC(=O)CSc2nc3ccsc3c(=O)n2NC(=O)c2ccccc2)cc1	none
C=CCNC(=S)NNc1nc2c(c(=O)[nH]1)C1(CCCCC1)Cc1ccccc1-2	ugtP null kill 85.4
Sc1oc(-c2ccccc2)cc1C=Nc1ccccc1	SSB-PriA inh 40.8
CCC(C)Sc1ccc(-c2nc3ccc(C)cn3c2NCc2ccccc2)cc1OC (stereo not drawn)	none (no result: Sa RN4220 lethal, ugtP null kill)
COc1ccc(Cc2nnc(SCC(=O)N3CCCCC3)o2)cc1	SSB-PriA inh 52.8
COC(=O)C1=C(C(=O)OC)SC2(S1)C(C(=O)OC)=C(C(=O)OC)Sc1c2ssc1=O	SSB-PriA inh 95.7 (no result: Sa RN4220 lethal, ugtP null kill)
CCN(CC)c1ccc(Nc2nc(N3CCOCC3)c3ccccc3n2)cc1	none
